Growth data for 8 compounds are collected here from PubChem BioAssay (NCI).

Compounds without any hit were thinned out: in the full panel of roughly 83,000, 20% have a hit.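 Negative percent growth values reflect cell death: -40 means 40% of the cells present at the start died, and -100 means all died.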 Unmarked numbers belong to inactive results. Activity calls are given as the source filed them. Rule for the calls: active = growth percent below 10; inactive = the rest.

Among the test systems are DU-145 prostate; K-562 leukemia; MALME-3M melanoma; MDA-MB-231 breast; RXF 393 renal; SF-268 CNS; SF-295 CNS; SF-539 CNS; UACC-257 melanoma; M14 melanoma; HCT-15 colon; HT29 colon; SNB-75 CNS; SNB-19 CNS; U251 CNS; PC-3 prostate; SK-MEL-5 melanoma; UACC-62 melanoma; LOX IMVI melanoma; SK-MEL-28 melanoma.
Assay in all cases: NCI-60 one-dose screen, 48 h (100 = growth as untreated, 0 = no growth, -100 = all killed)
Holding throughout (conditions): 10 µM unless noted

In the case of `CC(C)c1ccc(/C=N/N=C(N)N)cc1`, the growth is 98.9% in the experiment on DU-145 prostate; 19.9% in the experiment on K-562 leukemia; 88.4% with MALME-3M melanoma; 89.3% with MDA-MB-231 breast; 89.4% in the experiment on RXF 393 renal; 88.5% with SF-268 CNS. In addition, the growth is 67% in the experiment with SF-295 CNS; 91.8% with SF-539 CNS; 77% in the experiment with UACC-257 melanoma; 84.9% in the experiment on M14 melanoma; 89.6% with HCT-15 colon; 70.6% with HT29 colon. For the same compound, the growth in the experiment with SNB-75 CNS was 76.9%; in the experiment on SNB-19 CNS it was 97.1%; in the experiment on U251 CNS, 89.7%; in the experiment on PC-3 prostate it was 48.4%; in the experiment on SK-MEL-5 melanoma, 91.7%; with UACC-62 melanoma, 95.8%. Moreover, the growth with LOX IMVI melanoma is 83.6%; in the experiment with SK-MEL-28 melanoma, 85.9%.

As for `CCN(CC)CCCNCc1cc(-c2ccccc2)nc2ccccc12`, the growth in the experiment on DU-145 prostate is 16.6%; in the experiment on K-562 leukemia, 24.3%; in the experiment on MALME-3M melanoma, 50.7%; with MDA-MB-231 breast it was 31.3%; with RXF 393 renal, 77.8%; in the experiment on SF-268 CNS, 39.8%. Further, the growth is 70.2% with SF-295 CNS; 32.7% in the experiment on SF-539 CNS; 80% with UACC-257 melanoma; 4.63% (active) with M14 melanoma; 15.3% in the experiment on HCT-15 colon; 55.1% in the experiment with HT29 colon. Besides, the growth is 73.6% in the experiment with SNB-75 CNS; 82.5% in the experiment with SNB-19 CNS; 21.5% in the experiment with U251 CNS; 75% with PC-3 prostate; 69.6% in the experiment with SK-MEL-5 melanoma; 95.6% with UACC-62 melanoma. Further, the values for the growth in the experiment with LOX IMVI melanoma and in the experiment with SK-MEL-28 melanoma were 9.8% (active) and 92.7%, respectively.

For the compound `Oc1c(CNCCNCc2cc(Cl)cc(Cc3ccccc3)c2O)cc(Cl)cc1Cc1ccccc1`, the growth is 24.2% in the experiment with DU-145 prostate; 13.2% in the experiment with K-562 leukemia; 8.23% (active) in the experiment on MALME-3M melanoma; 36.2% in the experiment on MDA-MB-231 breast; 17.6% in the experiment with RXF 393 renal; 18.6% with SF-268 CNS. Besides, the growth was 0.247% (active) in the experiment with SF-295 CNS; 2.22% (active) in the experiment on SF-539 CNS; 16% in the experiment with UACC-257 melanoma; 2.36% (active) in the experiment on M14 melanoma; 25.7% with HCT-15 colon; 30.6% in the experiment with HT29 colon. Moreover, the growth in the experiment on SNB-75 CNS was 28.4%; in the experiment on SNB-19 CNS it was 2.51% (active); in the experiment on U251 CNS, 17%; in the experiment with PC-3 prostate it was 40.9%; in the experiment on SK-MEL-5 melanoma it was -13.2% (active); with UACC-62 melanoma it was -11.5% (active). The growth is 4.57% (active) in the experiment with LOX IMVI melanoma and 19.5% with SK-MEL-28 melanoma.

In the case of `COc1cc(-c2nc(SCCC(C)C)nc(Nc3ccc(S(N)(=O)=O)cc3)c2C#N)cc(OC)c1OC`, the growth in the experiment with DU-145 prostate was 43.1%; in the experiment with K-562 leukemia, 7.52% (active); with MALME-3M melanoma, 19.1%; in the experiment on MDA-MB-231 breast it was 25.1%; in the experiment with RXF 393 renal it was 10.1%; in the experiment with SF-268 CNS it was 42.4%. Moreover, the growth was 21.8% in the experiment with SF-295 CNS; 38.6% in the experiment with SF-539 CNS; 46% with UACC-257 melanoma; 20.6% with M14 melanoma; 14% in the experiment on HCT-15 colon; 2.83% (active) in the experiment with HT29 colon. The growth in the experiment with SNB-75 CNS is 47.6%; with SNB-19 CNS, 54.3%; in the experiment on U251 CNS it was 31.5%; in the experiment with PC-3 prostate, 9.42% (active); in the experiment with SK-MEL-5 melanoma, 37.4%; with UACC-62 melanoma, 45.7%. The growth in the experiment with LOX IMVI melanoma was 5.65% (active); with SK-MEL-28 melanoma, 59.1%.

In the case of `Cn1cc(-c2noc(-c3cn(C)c4ncc(F)cc34)n2)c2ccccc21`, the growth was 79.2% in the experiment with DU-145 prostate; 77% in the experiment on K-562 leukemia; 66% with MALME-3M melanoma; 55.1% in the experiment with MDA-MB-231 breast; 73.1% in the experiment on RXF 393 renal; 71.4% in the experiment on SF-268 CNS. Besides, the growth is 49.6% with SF-295 CNS; 75.2% in the experiment with SF-539 CNS; 101% in the experiment on UACC-257 melanoma; 71.7% with M14 melanoma; 58.2% in the experiment with HCT-15 colon; 66.1% in the experiment with HT29 colon. Also, the growth in the experiment on SNB-75 CNS was 1.91% (active); in the experiment on SNB-19 CNS it was 81.2%; with U251 CNS, 30.8%; in the experiment with PC-3 prostate, 71.7%; in the experiment with SK-MEL-5 melanoma it was 82.8%; in the experiment on UACC-62 melanoma it was 80.1%. Further, the growth with LOX IMVI melanoma is 52.3%; in the experiment on SK-MEL-28 melanoma, 94.1%.

For the compound `COc1ccccc1S(=O)Nc1ccccc1` (stereo not given), the growth in the experiment on DU-145 prostate is 116%; with K-562 leukemia it was 104%; with MALME-3M melanoma it was 86.2%; in the experiment on MDA-MB-231 breast, 92.5%; in the experiment with RXF 393 renal, 100%; in the experiment on SF-268 CNS, 100%. Moreover, the growth is 98.5% in the experiment with SF-295 CNS; 109% in the experiment with SF-539 CNS; 78.4% with UACC-257 melanoma; 111% in the experiment with M14 melanoma; 102% in the experiment with HCT-15 colon; 91.4% in the experiment on HT29 colon. In addition, the growth in the experiment with SNB-75 CNS was 87.4%; with SNB-19 CNS it was 99.5%; with U251 CNS it was 91%; in the experiment on PC-3 prostate it was 87.2%; with SK-MEL-5 melanoma, 96.8%; in the experiment on UACC-62 melanoma, 94.1%. The growth in the experiment with LOX IMVI melanoma was 99.4%; with SK-MEL-28 melanoma, 114%.

Turning to `COc1ccc(/C=C(/C(=O)c2ccc(Cl)cc2)C(=O)C(F)(F)F)cc1`, the growth with DU-145 prostate is 99.2%; with K-562 leukemia, 92.1%; in the experiment on MALME-3M melanoma, 107%; with MDA-MB-231 breast, 110%; in the experiment on RXF 393 renal, 104%; in the experiment with SF-268 CNS, 96.8%. Further, the growth was 96.2% with SF-295 CNS; 108% with SF-539 CNS; 99.3% in the experiment with UACC-257 melanoma; 120% in the experiment with M14 melanoma; 99% with HCT-15 colon; 82.1% in the experiment on HT29 colon. In addition, the growth in the experiment on SNB-75 CNS was 112%; in the experiment on SNB-19 CNS, 93.5%; in the experiment on U251 CNS it was 94.1%; in the experiment on PC-3 prostate, 102%; in the experiment with SK-MEL-5 melanoma, 102%; with UACC-62 melanoma, 96.4%. Further, the growth is 95.6% with LOX IMVI melanoma and 106% in the experiment on SK-MEL-28 melanoma.

Consider `CCCCN(CC)CC(CC)Nc1cc(OC)cc2cccnc12` (stereo not given), for which the growth in the experiment with DU-145 prostate is 110%; in the experiment with K-562 leukemia, 114%; with MALME-3M melanoma it was 110%; in the experiment with MDA-MB-231 breast, 115%; with RXF 393 renal, 122%; in the experiment with SF-268 CNS, 104%. Further, the growth was 109% in the experiment on SF-295 CNS; 102% in the experiment on SF-539 CNS; 92.9% with UACC-257 melanoma; 109% in the experiment with M14 melanoma; 97.2% with HCT-15 colon; 103% in the experiment on HT29 colon. The growth was 100% in the experiment with SNB-75 CNS; 110% in the experiment on SNB-19 CNS; 101% in the experiment on U251 CNS; 96.5% in the experiment with PC-3 prostate; 99.9% in the experiment on SK-MEL-5 melanoma; 106% with UACC-62 melanoma. In addition, the growth in the experiment with LOX IMVI melanoma is 114%; with SK-MEL-28 melanoma, 121%.
